The source of these data is ChEMBL document CHEMBL3988442, “University of Dundee, Small-Polar-MMV Screening Library” (2021).

For some assays here: Results with a measured potency or affinity are listed apart.

Set-up in all cases: scale not given: direction of the effect not stated beside the values
The target in test [1] is Protein translocase subunit SecA (Escherichia coli (strain K12)) (UniProt P10408). The experiment in a line: Assay to Identify E. coli SecA ATPase Inhibitors. The class given is functional. The note with it: 30 µM.
Sequence of Protein translocase subunit SecA (Escherichia coli (strain K12)) (P10408 whole entry): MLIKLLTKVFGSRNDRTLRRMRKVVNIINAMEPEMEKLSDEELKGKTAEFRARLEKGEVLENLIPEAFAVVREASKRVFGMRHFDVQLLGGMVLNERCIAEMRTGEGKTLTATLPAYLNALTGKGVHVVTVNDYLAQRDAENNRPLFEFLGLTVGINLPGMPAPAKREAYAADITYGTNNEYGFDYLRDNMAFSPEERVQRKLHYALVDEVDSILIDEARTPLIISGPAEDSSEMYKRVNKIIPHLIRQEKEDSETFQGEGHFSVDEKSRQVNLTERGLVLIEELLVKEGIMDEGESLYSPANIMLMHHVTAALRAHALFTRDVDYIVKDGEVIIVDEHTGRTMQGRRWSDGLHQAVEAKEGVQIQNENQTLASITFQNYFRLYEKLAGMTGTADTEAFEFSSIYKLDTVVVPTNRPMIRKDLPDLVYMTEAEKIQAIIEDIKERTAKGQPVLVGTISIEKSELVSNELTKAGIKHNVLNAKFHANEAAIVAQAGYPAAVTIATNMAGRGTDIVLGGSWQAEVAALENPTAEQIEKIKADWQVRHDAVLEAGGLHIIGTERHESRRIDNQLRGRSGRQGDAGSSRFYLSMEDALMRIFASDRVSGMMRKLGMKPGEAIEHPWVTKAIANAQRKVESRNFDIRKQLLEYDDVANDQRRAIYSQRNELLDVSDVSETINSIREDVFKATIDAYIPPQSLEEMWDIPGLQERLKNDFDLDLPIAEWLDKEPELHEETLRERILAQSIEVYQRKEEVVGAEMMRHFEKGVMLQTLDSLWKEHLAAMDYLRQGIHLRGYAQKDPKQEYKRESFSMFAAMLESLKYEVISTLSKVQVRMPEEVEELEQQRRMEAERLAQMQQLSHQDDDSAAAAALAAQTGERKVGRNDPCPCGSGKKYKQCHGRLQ
The target of test [2] is T1, Ubiquitin-activating enzyme e1, putative (Leishmania donovani (strain BPK282A1)) (UniProt E9BSI1).
T1 sequence (whole entry): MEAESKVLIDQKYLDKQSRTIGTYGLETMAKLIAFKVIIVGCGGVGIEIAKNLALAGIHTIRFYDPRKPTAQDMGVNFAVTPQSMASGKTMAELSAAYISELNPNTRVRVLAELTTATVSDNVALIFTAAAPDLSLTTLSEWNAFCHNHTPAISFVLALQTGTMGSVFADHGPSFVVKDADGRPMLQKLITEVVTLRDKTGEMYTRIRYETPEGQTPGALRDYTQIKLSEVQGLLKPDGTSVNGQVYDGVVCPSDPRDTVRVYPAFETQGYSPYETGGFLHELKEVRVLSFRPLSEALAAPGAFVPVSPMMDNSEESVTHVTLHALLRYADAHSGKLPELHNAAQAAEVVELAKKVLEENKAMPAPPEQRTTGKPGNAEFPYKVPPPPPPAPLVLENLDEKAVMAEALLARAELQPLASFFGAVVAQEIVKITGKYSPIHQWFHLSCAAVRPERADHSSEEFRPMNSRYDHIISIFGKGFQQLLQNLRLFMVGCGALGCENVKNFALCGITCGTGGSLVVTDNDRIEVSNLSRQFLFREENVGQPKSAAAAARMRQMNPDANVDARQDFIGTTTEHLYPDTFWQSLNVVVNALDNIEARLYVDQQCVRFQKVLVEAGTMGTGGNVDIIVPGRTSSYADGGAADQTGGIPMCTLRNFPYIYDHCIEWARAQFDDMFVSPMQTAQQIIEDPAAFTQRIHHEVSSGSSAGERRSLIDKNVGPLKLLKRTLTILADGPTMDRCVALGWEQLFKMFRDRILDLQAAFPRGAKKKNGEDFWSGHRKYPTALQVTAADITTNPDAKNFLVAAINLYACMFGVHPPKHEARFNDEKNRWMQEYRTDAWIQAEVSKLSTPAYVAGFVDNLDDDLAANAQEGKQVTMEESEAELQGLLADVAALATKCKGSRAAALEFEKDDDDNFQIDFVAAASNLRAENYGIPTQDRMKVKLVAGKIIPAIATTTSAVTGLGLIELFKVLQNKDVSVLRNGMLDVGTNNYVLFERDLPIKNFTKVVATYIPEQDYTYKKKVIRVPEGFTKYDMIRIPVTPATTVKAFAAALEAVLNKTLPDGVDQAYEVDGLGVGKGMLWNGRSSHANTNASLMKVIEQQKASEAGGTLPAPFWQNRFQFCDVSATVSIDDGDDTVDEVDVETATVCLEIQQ
The test can be described thus: Leishmania donovani Ubiquitin Activating Enzyme (LdE1). The class given is functional. The note with it: 30 µM.

In test [3] the target is AMP-activated protein kinase, AMPK (Homo sapiens) (UniProt P54646+O43741+P54619+Q9UGJ0+Q9Y478+Q13131+Q9UGI9). The experiment in a line: AMP-dependent Kinase enzyme assay. An in vitro enzyme assay that detects ADP turnover that is directly proportional to AMPK activity. This uses naive AMPK that is activated during the assay with MK-8722. The class given is functional. The note with it: 30 µM.

Test [4] deals with Sialic acid-binding Ig-like lectin 9 (Homo sapiens) (UniProt Q9Y336). The experiment in a line: Hs-Siglec9 ALPHAscreen SOP 20170721. As to conditions: 10 µM. (In general: Bead proximity is the source of the signal in Alpha formats.)
Sequence of Sialic acid-binding Ig-like lectin 9 (Homo sapiens) (Q9Y336 whole entry): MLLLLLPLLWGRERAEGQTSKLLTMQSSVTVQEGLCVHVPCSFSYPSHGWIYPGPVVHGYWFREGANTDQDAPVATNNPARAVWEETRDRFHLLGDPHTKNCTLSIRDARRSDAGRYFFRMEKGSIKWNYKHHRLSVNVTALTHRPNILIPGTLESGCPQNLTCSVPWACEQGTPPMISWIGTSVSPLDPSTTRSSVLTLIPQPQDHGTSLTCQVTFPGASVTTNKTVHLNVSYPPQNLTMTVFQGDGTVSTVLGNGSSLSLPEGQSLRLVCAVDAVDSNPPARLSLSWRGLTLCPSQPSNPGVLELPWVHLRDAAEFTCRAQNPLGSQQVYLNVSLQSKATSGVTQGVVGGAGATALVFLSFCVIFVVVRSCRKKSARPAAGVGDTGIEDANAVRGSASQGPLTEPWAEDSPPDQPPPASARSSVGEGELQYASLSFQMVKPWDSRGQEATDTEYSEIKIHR
A further test relates to Trypanosoma cruzi. The experiment in a line: Trypanosoma cruzi phosphomannomutase and mannose-1-phosphate guanylyltransferase assay. The class given is functional. As to conditions: 10 µM.
Test [5] addresses T2, Arginase-2, mitochondrial (Homo sapiens) (UniProt P78540).
T2 sequence (whole entry): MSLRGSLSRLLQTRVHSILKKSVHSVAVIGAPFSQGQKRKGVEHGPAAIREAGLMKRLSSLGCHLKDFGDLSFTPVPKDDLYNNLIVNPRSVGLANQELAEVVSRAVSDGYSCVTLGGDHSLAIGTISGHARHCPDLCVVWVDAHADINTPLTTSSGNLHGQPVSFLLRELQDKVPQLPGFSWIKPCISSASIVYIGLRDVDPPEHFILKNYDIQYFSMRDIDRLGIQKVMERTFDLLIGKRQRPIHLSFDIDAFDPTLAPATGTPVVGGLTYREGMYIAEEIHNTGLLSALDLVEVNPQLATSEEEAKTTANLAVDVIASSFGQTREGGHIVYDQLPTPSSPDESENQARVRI
The experiment in a line: in vitro enzyme assay to detect the production of urea directly proportional to the activity of Arginase II. Note: in the data most compounds retested in dose-response had high values. The class given is functional. The note with it: 33.3 µM.

For test [6], the target named is T3, Proteasome subunit beta (Trypanosoma cruzi) (UniProt O96673).
T3 sequence (whole entry): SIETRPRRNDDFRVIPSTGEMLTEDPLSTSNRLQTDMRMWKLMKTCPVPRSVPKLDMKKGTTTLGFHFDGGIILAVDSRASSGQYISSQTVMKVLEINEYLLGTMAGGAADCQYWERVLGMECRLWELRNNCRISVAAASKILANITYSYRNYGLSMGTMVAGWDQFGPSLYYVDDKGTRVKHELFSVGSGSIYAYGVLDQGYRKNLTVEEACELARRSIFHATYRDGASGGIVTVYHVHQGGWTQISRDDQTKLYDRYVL
The test can be described thus: Trypanosoma cruzi proteasome chymotrypsin-like activity (TcProtChymo) assay. Note: in the data most compounds retested in dose-response had high values. The class given is functional. The note with it: 9.37 µM.

The species entered for the next test is Homo sapiens. The test can be described thus: To identify inhibition of the IFN signalling (Jak-Stat) pathway via expression of an eGFP reporter gene under the control of an IFN-stimulated response element (ISRE) containing MxA promoter. The format is functional. As to conditions: 30 µM. (In general: A reporter such as luciferase makes a cellular process visible.)

In test [7] the target is T4, Tyrosyl-tRNA synthetase, putative (Trypanosoma cruzi (strain CL Brener)) (UniProt Q4DSP6).
T4 sequence (whole entry): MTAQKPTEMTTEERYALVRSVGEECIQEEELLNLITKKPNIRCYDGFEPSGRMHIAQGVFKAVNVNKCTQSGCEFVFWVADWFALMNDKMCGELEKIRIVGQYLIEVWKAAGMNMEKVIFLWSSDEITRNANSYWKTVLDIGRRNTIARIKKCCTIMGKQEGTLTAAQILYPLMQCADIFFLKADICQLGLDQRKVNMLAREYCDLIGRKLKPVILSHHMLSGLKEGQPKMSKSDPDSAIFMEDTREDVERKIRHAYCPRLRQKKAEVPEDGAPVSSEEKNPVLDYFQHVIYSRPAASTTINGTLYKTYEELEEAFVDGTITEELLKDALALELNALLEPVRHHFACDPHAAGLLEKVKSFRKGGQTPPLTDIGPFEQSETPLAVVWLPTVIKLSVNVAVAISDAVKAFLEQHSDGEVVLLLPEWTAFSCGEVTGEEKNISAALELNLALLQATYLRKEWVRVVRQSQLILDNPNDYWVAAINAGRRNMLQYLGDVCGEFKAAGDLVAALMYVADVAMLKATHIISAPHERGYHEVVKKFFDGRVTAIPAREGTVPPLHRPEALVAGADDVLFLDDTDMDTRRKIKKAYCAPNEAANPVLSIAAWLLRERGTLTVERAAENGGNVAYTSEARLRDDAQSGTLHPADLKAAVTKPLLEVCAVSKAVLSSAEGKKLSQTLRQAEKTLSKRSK
The experiment in a line: Trypanosoma cruzi tyrosyl tRNA synthetase (TcYRS) _High Tyrosine SOP. Note: in the data most compounds retested in dose-response had high values. The class given is functional. The note with it: 30 µM.

For test [8], the target named is T4, Tyrosyl-tRNA synthetase, putative (Trypanosoma cruzi (strain CL Brener)). The test can be described thus: Trypanosoma cruzi tyrosyl tRNA synthetase (TcYRS) SOP. The format is functional. The note with it: 30 µM.
Test [9] concerns the target Chromo domain-containing protein 1 (Saccharomyces cerevisiae (strain ATCC 204508 / S288c) (Baker's yeast)) (UniProt P32657). The test can be described thus: ScCHD-1 Enzyme Inhibition Assay. Note: in the data most compounds retested in dose-response had high values. The class given is functional. As to conditions: 30 µM.

Sequence of Chromo domain-containing protein 1 (Saccharomyces cerevisiae (strain ATCC 204508 / S288c) (Baker's yeast)) (P32657 whole entry, the tested form may be a part): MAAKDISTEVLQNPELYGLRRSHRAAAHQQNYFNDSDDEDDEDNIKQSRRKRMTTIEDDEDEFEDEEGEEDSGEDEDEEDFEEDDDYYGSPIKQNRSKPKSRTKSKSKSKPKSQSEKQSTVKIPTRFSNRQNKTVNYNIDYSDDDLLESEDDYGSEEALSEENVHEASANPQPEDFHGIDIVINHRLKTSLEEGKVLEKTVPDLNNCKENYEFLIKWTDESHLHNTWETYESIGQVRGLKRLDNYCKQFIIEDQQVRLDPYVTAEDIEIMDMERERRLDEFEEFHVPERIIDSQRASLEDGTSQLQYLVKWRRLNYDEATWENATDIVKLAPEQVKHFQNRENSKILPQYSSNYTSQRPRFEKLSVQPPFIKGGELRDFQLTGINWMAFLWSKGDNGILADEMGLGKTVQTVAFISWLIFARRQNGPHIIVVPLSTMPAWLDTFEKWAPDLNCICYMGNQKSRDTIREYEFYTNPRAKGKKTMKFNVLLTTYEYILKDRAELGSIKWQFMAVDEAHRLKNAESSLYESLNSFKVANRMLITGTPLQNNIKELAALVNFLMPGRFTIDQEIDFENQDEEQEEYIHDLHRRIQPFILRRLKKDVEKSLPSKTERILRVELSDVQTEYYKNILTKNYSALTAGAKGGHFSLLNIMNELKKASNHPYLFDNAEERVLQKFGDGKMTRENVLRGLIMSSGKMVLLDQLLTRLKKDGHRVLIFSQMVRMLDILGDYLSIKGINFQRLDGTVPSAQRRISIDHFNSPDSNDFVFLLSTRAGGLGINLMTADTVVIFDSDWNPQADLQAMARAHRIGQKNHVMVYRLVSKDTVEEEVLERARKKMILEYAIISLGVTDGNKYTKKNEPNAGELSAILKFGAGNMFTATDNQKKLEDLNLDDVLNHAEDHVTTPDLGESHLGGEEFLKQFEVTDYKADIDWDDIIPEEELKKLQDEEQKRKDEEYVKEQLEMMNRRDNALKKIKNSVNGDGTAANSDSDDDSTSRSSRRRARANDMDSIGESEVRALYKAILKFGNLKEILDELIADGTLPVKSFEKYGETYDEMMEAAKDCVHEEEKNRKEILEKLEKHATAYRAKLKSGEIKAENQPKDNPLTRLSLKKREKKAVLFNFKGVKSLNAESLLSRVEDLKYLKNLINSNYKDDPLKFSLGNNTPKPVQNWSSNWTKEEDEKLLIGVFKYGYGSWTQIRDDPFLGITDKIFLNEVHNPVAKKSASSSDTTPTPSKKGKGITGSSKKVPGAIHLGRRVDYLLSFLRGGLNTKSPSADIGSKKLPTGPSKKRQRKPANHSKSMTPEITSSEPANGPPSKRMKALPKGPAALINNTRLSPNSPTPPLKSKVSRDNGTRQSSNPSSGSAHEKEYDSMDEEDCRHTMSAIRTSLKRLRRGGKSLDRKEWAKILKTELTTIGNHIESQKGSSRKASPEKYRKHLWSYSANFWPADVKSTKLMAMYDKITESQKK

Take `CCN1CC2(CCC1=O)CCN(C(=O)c1ccc(Cl)cc1O)CC2`: the Percent Effect in [1] is 0.161%; in test [2] it was 12.5%; in test [3] it was -4.82%; in test [4] it was 5.1%; with Trypanosoma cruzi, 4.37%; in test [5], 25.6%. In addition, the Percent Effect was 4.56% in [6]; 19.3% in the test listed under Homo sapiens; 4.21% in test [7]; 15.4% in test [8]; -5.87% in test [9].
`CSc1ccc(NS(=O)(=O)c2cnn(C)c2)cn1`: the Percent Effect in test [1] was -5.12%; in test [2], 8.22%; in [3] it was -0.942%; in test [4], 42.3%; with Trypanosoma cruzi, 3.57%; in [5], -4.39%. Further, the Percent Effect in [6] is 0.0856%; in the test listed under Homo sapiens, -19.3%; in [7], 4.17%; in test [8] it was 13.6%; in test [9], -2.22%.
`Cc1csc(C2CCCN(C(=O)c3ccc(=O)n(C)n3)C2)n1` (stereo not given): the Percent Effect in [1] is -1.5%; in test [2], 0%; in [3], -1.05%; in test [4], -7.99%; with Trypanosoma cruzi, -4.2%; in test [5], 2.23%. Also, the Percent Effect in test [6] is 1.97%; in the test filed under Homo sapiens, -5.09%; in [7], -1.07%; in test [8], -1.24%; in test [9], -2.21%.
For `CCCc1n[nH]c(C2CN(C(=O)c3ccco3)CCO2)n1` (stereo not given), the Percent Effect in test [1] was -3.05%; in test [2], 0%; in test [3] it was 2.64%; in [4], -8.28%; in the test on Trypanosoma cruzi, -1.03%; in test [5] it was 2.52%. Also, the Percent Effect in test [6] was 8.71%; in the test filed under Homo sapiens, -11.3%; in test [7] it was 0.493%; in [8], -1.24%; in test [9], 13.1%.
For the molecule `Cc1cccc(-c2[nH]ncc2CNCC2CCN(CC(C)O)CC2)c1` (stereo not given), the Percent Effect in test [1] was -3.75%; in [2], 8.11%; in [3], -18.5%; in test [4] it was 11.6%; in the test with Trypanosoma cruzi, 1.42%; in [5], 0.401%. Also, the Percent Effect in test [6] was 3.96%; in the test filed under Homo sapiens, 3.31%; in test [7], 5.42%; in test [8], 18.5%; in test [9], -8.81%.
With `CCn1nc(CC(C)C)cc1C(=O)N1C[C@H](O)[C@@H](N2CCCCC2)C1`, the Percent Effect in [1] is -3.95%; in [2] it was 16%; in [3], -4.12%; in [4] it was 15.8%; in the test with Trypanosoma cruzi, 6.33%; in test [5] it was 4.69%. The Percent Effect in test [6] is 12.6%; in the test listed under Homo sapiens, -6.25%; in test [7], 2.73%; in test [8] it was 13.6%; in test [9], -6.08%.
For `Cc1noc2nc(C3CCN(Cc4cccnc4)CC3)cc(C(F)F)c12`, the Percent Effect is -3.07% in [1]; 1.35% in [2]; 4.19% in test [3]; 1.16% in [4]; -6.32% in the test on Trypanosoma cruzi; -1.16% in [5]. The Percent Effect in test [6] stood at 2.03%; in the test filed under Homo sapiens, 25.1%; in test [7] it was 2.15%; in test [8], 3.9%; in test [9] it was 1.36%.
Consider `Cc1cnn(C2CN(CC(O)c3ccc4c(c3)OCCO4)C2)c1` (stereo not given), for which the Percent Effect was -0.511% in [1]; -24% in test [2]; -2.25% in test [3]; -4.57% in test [4]; -0.292% with Trypanosoma cruzi; 0% in test [5]. In addition, the Percent Effect in test [6] is 7.5%; in the test filed under Homo sapiens, 10.6%; in [7], 13.7%; in test [8], 13.6%; in [9], -6.83%.
As for `CC(=O)Nc1ccc(S(=O)(=O)NC(=O)CCC2CCCO2)cc1` (stereo not given), the Percent Effect was -9.79% in [1]; 10.8% in [2]; -16.6% in test [3]; 34.9% in [4]; 8.21% in the test on Trypanosoma cruzi; -16.8% in test [5]. The Percent Effect in test [6] was 6.31%; in the test filed under Homo sapiens, -1.72%; in [7], 1.48%; in test [8] it was 13.6%; in test [9] it was -16.9%.
For `CCN1CCN(C2CCN(Cc3ncc(C(C)(C)C)o3)CC2)C1=O`, the Percent Effect is -2.95% in [1]; -7.79% in test [2]; 6.42% in [3]; 7.85% in [4]; 1.47% in the test on Trypanosoma cruzi; -1.47% in test [5]. Moreover, the Percent Effect is 7.2% in test [6]; -13.2% in the test listed under Homo sapiens; 6.67% in [7]; 7.06% in test [8]; -19.1% in test [9].
